# Experimental data from PMC9838217, “Structure of SALL4 zinc finger domain reveals link between AT-rich DNA binding and Okihiro syndrome”.
# Changes are numbered by the printed parent chain.
# Target: T1, SALL4 ZFC4 WT (HT-SELEX) (Mus musculus, UniProt Q8BX22 870-940)
# T1 sequence: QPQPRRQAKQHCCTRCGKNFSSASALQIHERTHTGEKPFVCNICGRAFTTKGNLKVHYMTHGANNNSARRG
# Experiment: HT-SELEX; high values mean tight binding
# Conditions: protein: recombinant; vector His6-GST; dsDNA, one strand shown
# Method in brief: (§1)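 Purified recombinant mouse SALL4 zinc finger cluster 4 (residues 870–940, 1 µg) was incubated with library DNA (1.5 µg first cycle, 200 ng later) in 100 µl of 10 mM Tris–HCl pH 7.5, 50 mM NaCl, poly(dI-dC) and DTT for 10 min at room temperature, with Ni2+ bead capture and reselection for up to 6 cycles in triplicate. MiSeq reads were scanned for 6-mers. Binding signal is each canonical k-mer's read fraction as fold change relative to the initial random library.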
row,Sequence,binding signal [fold-change vs cycle 0]
1,ACTCTC,0.904 ± 0.0319
2,CGTTCA,0.712 ± 0.0321
3,CGAGAA,0.725 ± 0.0428
4,TAAAAA,3.23 ± 0.33
5,CAAAAG,1.03 ± 0.0267
6,AGCTAT,1.19 ± 0.0625
7,CAAATC,1.1 ± 0.0172
8,CTCGAC,0.348 ± 0.0179
9,ACTACC,0.799 ± 0.0371
10,AACTCC,0.917 ± 0.0119
11,ACAGTC,0.718 ± 0.0285
12,GGCTAC,0.316 ± 0.0371
13,GCGAAA,0.363 ± 0.0241
14,AGTAAG,1.58 ± 0.0246
15,CACTCC,0.513 ± 0.0257
16,CTGCAG,0.318 ± 0.0345
17,CAGCTC,0.332 ± 0.0301
18,CAGATG,0.794 ± 0.0267
19,GTAGCA,0.6472 ± 0.00166
20,CCACAC,0.35 ± 0.0241

row,Sequence,binding signal [fold-change vs cycle 0]
1,ATTATC,2.31 ± 0.229
2,AATTAA,3.49 ± 0.279
3,ATGTCC,0.723 ± 0.0385
4,CCGTTA,0.746 ± 0.0254
5,GATTAC,1.43 ± 0.106
6,CGAAAG,0.614 ± 0.0288
7,CGTACG,0.303 ± 0.0125
8,TTGCAA,1.13 ± 0.0202
9,GAGGGA,0.53 ± 0.0239
10,CTCGGA,0.396 ± 0.0242
11,CCCGTA,0.415 ± 0.0258
12,CGTGTC,0.335 ± 0.0147
13,CTAGGA,0.873 ± 0.029
14,CGAGGA,0.409 ± 0.0195
15,GGACAA,0.637 ± 0.0222
16,AAGCTG,0.608 ± 0.0202
17,CTCATC,0.898 ± 0.0192
18,CTTAGC,0.73 ± 0.019
19,AAAAGT,1.71 ± 0.0529
20,AAAGAC,1.11 ± 0.0498

# Target: T2, SALL4 ZFC4 R900W (HT-SELEX) (Mus musculus, UniProt Q8BX22 870-940, R900W)
# T2 sequence: T1 sequence with R31W
# Experiment: HT-SELEX; high values mean tight binding
# Conditions: protein: recombinant; vector His6-GST; dsDNA, one strand shown
# Method in brief: as §1
row,Sequence,binding signal [fold-change vs cycle 0]
1,ACTCTC,1.05 ± 0.0292
2,CGTTCA,0.811 ± 0.0256
3,CGAGAA,0.818 ± 0.0294
4,TAAAAA,2.2 ± 0.213
5,CAAAAG,1.17 ± 0.0219
6,AGCTAT,1.26 ± 0.0563
7,CAAATC,1.18 ± 0.0162
8,CTCGAC,0.396 ± 0.0285
9,ACTACC,0.948 ± 0.0381
10,AACTCC,1.02 ± 0.0156
11,ACAGTC,0.8733 ± 0.00718
12,GGCTAC,0.356 ± 0.0124
13,GCGAAA,0.395 ± 0.00888
14,AGTAAG,1.73 ± 0.024
15,CACTCC,0.603 ± 0.0288
16,CTGCAG,0.373 ± 0.0324
17,CAGCTC,0.394 ± 0.00722
18,CAGATG,0.922 ± 0.0206
19,GTAGCA,0.74 ± 0.0284
20,CCACAC,0.414 ± 0.0369

row,Sequence,binding signal [fold-change vs cycle 0]
1,ATTATC,2.08 ± 0.177
2,AATTAA,2.6 ± 0.189
3,ATGTCC,0.831 ± 0.0392
4,CCGTTA,0.832 ± 0.0409
5,GATTAC,1.54 ± 0.0979
6,CGAAAG,0.735 ± 0.037
7,CGTACG,0.389 ± 0.029
8,TTGCAA,1.09 ± 0.0477
9,GAGGGA,0.609 ± 0.0584
10,CTCGGA,0.468 ± 0.0145
11,CCCGTA,0.477 ± 0.0181
12,CGTGTC,0.407 ± 0.0314
13,CTAGGA,0.993 ± 0.0392
14,CGAGGA,0.5 ± 0.0275
15,GGACAA,0.742 ± 0.00957
16,AAGCTG,0.708 ± 0.0215
17,CTCATC,1.04 ± 0.0368
18,CTTAGC,0.843 ± 0.0192
19,AAAAGT,1.76 ± 0.0934
20,AAAGAC,1.29 ± 0.0526

# Target: T3, SALL4 ZFC4 G921D (HT-SELEX) (Mus musculus, UniProt Q8BX22 870-940, G921D)
# T3 sequence: T1 sequence with G52D
# Experiment: HT-SELEX; high values mean tight binding
# Conditions: protein: recombinant; vector His6-GST; dsDNA, one strand shown
# Method in brief: as §1
row,Sequence,binding signal [fold-change vs cycle 0]
1,ACTCTC,1.07 ± 0.0307
2,CGTTCA,0.871 ± 0.0211
3,CGAGAA,0.857 ± 0.0383
4,TAAAAA,1.92 ± 0.229
5,CAAAAG,1.153 ± 0.00875
6,AGCTAT,1.27 ± 0.0842
7,CAAATC,1.21 ± 0.0283
8,CTCGAC,0.539 ± 0.0655
9,ACTACC,0.968 ± 0.0334
10,AACTCC,1.06 ± 0.0177
11,ACAGTC,0.889 ± 0.0202
12,GGCTAC,0.493 ± 0.0659
13,GCGAAA,0.534 ± 0.0715
14,AGTAAG,1.53 ± 0.116
15,CACTCC,0.684 ± 0.0287
16,CTGCAG,0.467 ± 0.0711
17,CAGCTC,0.526 ± 0.0361
18,CAGATG,0.959 ± 0.0159
19,GTAGCA,0.817 ± 0.0421
20,CCACAC,0.516 ± 0.0626

row,Sequence,binding signal [fold-change vs cycle 0]
1,ATTATC,1.85 ± 0.207
2,AATTAA,2.2 ± 0.282
3,ATGTCC,0.904 ± 0.0203
4,CCGTTA,0.854 ± 0.0323
5,GATTAC,1.45 ± 0.0912
6,CGAAAG,0.79 ± 0.0572
7,CGTACG,0.481 ± 0.0656
8,TTGCAA,1.146 ± 0.00914
9,GAGGGA,0.684 ± 0.0537
10,CTCGGA,0.589 ± 0.0706
11,CCCGTA,0.557 ± 0.0362
12,CGTGTC,0.545 ± 0.0369
13,CTAGGA,0.975 ± 0.0202
14,CGAGGA,0.587 ± 0.0701
15,GGACAA,0.828 ± 0.043
16,AAGCTG,0.801 ± 0.0274
17,CTCATC,1.06 ± 0.0243
18,CTTAGC,0.8905 ± 0.00272
19,AAAAGT,1.58 ± 0.113
20,AAAGAC,1.26 ± 0.0352
